Compound activity as filed in PubChem.
VACV Venus inh – qHTS for Stage-Specific Inhibitors of Vaccinia Orthopoxvirus: Venus Reporter Primary qHTS; Vaccinia virus Venus reporter expression, fluorescence; AID 720580, 2013; 0.46% of 330,000 active; Potency, µM (series often up to 36.5 µM), inactives show at the top dose activity change, negative = inhibition, most hits filed as inhibitors; calls by dose curve; tested in A549 cells; further: potency means the concentration at half of the fitted maximal effect; nearly all actives have a fitted effect of over 30% in size
VACV mCherry inh – qHTS for Stage-Specific Inhibitors of Vaccinia Orthopoxvirus: mCherry Reporter Primary qHTS; 0.63% of 310,000 active; Vaccinia virus mCherry reporter infection, fluorescence; Potency, µM (highest dose often 36.5 µM), without a hit: top-dose activity change, negative = inhibition, most hits filed as inhibitors; AID 720579, 2013; calls by dose curve; tested in A549 cells; further: potency means the concentration at half of the fitted maximal effect; nearly all actives have a fitted effect of over 35% in size
Sm TGR block – qHTS Assay for the Inhibitors of Schistosoma Mansoni Peroxiredoxins; 3% of 360,000 active; Potency, µM (top dose mostly 114 µM), inactives show at the highest dose activity change, negative = inhibition, most hits filed as inhibitors; purified TGR, DTNB reduction, TNB absorbance 405 nm; AID 485364, 2010; further: potency means the concentration at half of the fitted maximal effect; nearly all actives have a fitted effect of over 60% in size
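First, TGR (20 nM dispensed) and NADPH were mixed with compound. Second, a 15 min room-temperature incubation followed. Third, further NADPH and then DTNB were added to start the reaction. Finally, TNB absorbance was monitored kinetically.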
FMDV inh – High Throughput Screening for Foot and Mouth Disease Virus Antivirals. 1.2% of 410,000 active. AID 1159524, 2015. Potency, µM (top dose mostly 57.9 µM), for the others: at the highest dose activity change, negative = inhibition, most hits filed as inhibitors. FMDV antiviral cell-based qHTS; calls by dose curve; tested in HEK293T cells; further: read-out not given here; potency means the concentration at half of the fitted maximal effect; nearly all actives have a fitted effect of over 45% in size
HCV inh – qHTS Assay for Inhibitors of Hepatitis C Virus (HCV); Huh7.5.1 HCVcc-Cre infection, luciferase reporter, 44 h; Potency, µM (titrated, usually from 41.8 µM), for inactives: at the highest dose activity change, negative = inhibition, hits mostly inhibitors; 3.4% of 340,000 active; further: potency means the concentration at half of the fitted maximal effect
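Compounds are dispensed onto cells plated 4 h earlier at 1,000 per well, with HCVcc-Cre virus (about 0.5 moi) added next. Following 44 h of culture, luminescent signal is measured for 15 sec after 15 min with substrate at room temperature.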
HCMV inh – qHTS Assay for inhibitors of the human cytomegalovirus (HCMV); HFF cells, HCMV-luciferase reporter, 72 h; stronger effect = lower value; AID 1259415, 2018; activity change, negative = inhibition, % at 57.5 µM; 4.5% of 410,000 active; in the data active means activity change below about -60%; inconclusive means no clear call, values can overlap the other calls; inactive means above about -39%
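Luciferase read-out from HCMV-luciferase-infected HFFs (MOI 1 PFU/cell) 72 h post infection at 37C; compounds added after 16 h cell attachment; activity normalized between buffer-only basal and Salinomycin (10uM) inhibitor controls.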
* marks the source's active call; other numbers are inactive results; i = inactive; ? = inconclusive; / = not tested or not shown; [ ] = remark or other dose. Compounds with a hit are over-represented: about 9.3% of the library has one in this group of screens. Unless noted, the call rests on the fitted dose curve; in most records, active means well fitted curve in the direction sought with a large enough effect; inconclusive means small, poorly fitted or top-dose-only effect, or another doubt; inactive means no such curve, though single readings can be large; an effect the other way counts as inactive or inconclusive. On the % scale 0 is the no-effect control and ±100 the full control effect.

SMILES	VACV Venus inh	VACV mCherry inh	Sm TGR block	FMDV inh	HCV inh	HCMV inh
COc1cccc(N2CCN(C(=O)c3ccc4nc[nH]c4c3)CC2)c1	-2.5%	-5.2%	-17.0%	-12.5%	1.8%	-8.8
Cc1cccc(N=C2NC(=O)/C(=C/C=C/c3ccco3)S2)c1C	9.4%	-12.8%	10µM*	-5.2%	3.8%	2.6
CC1(C)CN=C(N2CCN(C3=NCC(C)(C)S3)CC2)S1	/	/	-29.7%	/	/	/
Cc1c2cnn(-c3ccccc3)c(=O)c2c(C)n1CC(=O)Nc1ccccc1Br	-6.4%	-8.8%	0.6%	-13.1%	/	-17.1
CCS(=O)(=O)c1ccc(C(=O)Nc2cccc(Cl)c2)c(Cl)c1Cl	?	/	7.1%	28.2µM*	?	?
C[C@H](Cc1ccc(O)c(O)c1)[C@@H](C)Cc1ccc(O)c(O)c1	-21.6%	-17.1%	/	-27.0%	/	/
Cc1ccc(NC(=O)c2c(C)nc3sc(C(=O)NC4CCCC4)c(N)c3c2-c2ccco2)c(C)c1	-1.9%	-1.3%	0.6%	-15.3%	?	6.2
O=c1cc(O)c2sc(Nc3ccc(F)c(Cl)c3)nc2[nH]1	13.0%	3.8%	-1.0%	15.0%	?	-101.4*
CC(C)CCC(O)(c1ccccc1)C(CN1CCOCC1)c1ccccc1 (stereo unspecified)	-16.2%	-8.9%	-9.2%	?	?	-66.7*
COc1ccc(CCNC(=O)c2ccc(N(C)S(=O)(=O)c3ccc(C)cc3)cc2)cc1OC	/	/	-1.9%[57.1 µM]	?	10µM*	-22.2
O=C(NCc1ccccc1)c1onc(CSc2ccc(F)cc2)c1C(=O)NCCCN1CCOCC1	-17.5%	-25.1%	11.1%	-28.0%	?	0.3
CCn1c(-c2ccco2)nc2ccccc21	-6.6%	-14.5%	31.6µM*	51.1%	4.9%	41.8
N#CC1=C(N)N2C(=C(C#N)C1c1ccccc1)Sc1ccccc12 (stereo unspecified)	/	/	-9.0%	/	?	/
CCSc1nnc2ccc(-c3ccc(C)cc3)nn12	/	/	-0.3%	34.4%	-5.6%	11.3
O=c1cc(-c2ccccc2Cl)oc2c(NS(=O)(=O)c3cc(Cl)cc(Cl)c3O)ccc(O)c12	12.6µM*	?	-11.2%	?	?	/
COC(=O)CNC(=O)C(=O)OC	-10.7%[3.33 µM]	-14.6%[3.33 µM]	/	11.2%[6.7 µM]	/	/
CC(C)(C)C1CCc2nc(NC(=O)Cc3cn4ccsc4n3)sc2C1 (stereo unspecified)	?	/	-13.0%	41.2%	22.4µM*	15.0
O=C(O)c1ccc(Cn2cc(/C=C\[N+](=O)[O-])c3ccccc32)o1	/	/	3.16µM*	-11.7%	-6.8%	25.9
O=C(c1ccc2c(c1)N(Cc1ccccc1)CCS2)N1CCC2(CC1)OCCO2	/	/	-4.7%	15.5%	?	?
Cc1c(N=Nc2c(O)n(-c3ccc(Br)cc3)c(=O)[nH]c2=O)c(=O)n(-c2ccccc2)n1C	-10.1%	-12.4%	10µM*	-14.8%	15.8%	-11.2
CCCn1c(C(O)c2ccc(OC)c(OC)c2)nc2ccccc21 (stereo unspecified)	/	/	-1.9%	?	?	-68.7*
O=C1C=C(NC2=CC3OC(c4ccccc4)OCC3OC2=O)CCC1 (stereo unspecified)	?	?	25.1µM*	17.8µM*	?	26.2
CCOc1ccc(CNC(=O)c2ccccc2NC(=O)C2=CSCCO2)cc1	-15.8%	-17.3%	-6.9%	-14.7%	-17.2%	8.6
Cc1c(CCO)sc[n+]1CC(=O)c1ccccc1	-10.3%	-11.6%	/	/	/	/
CCCCC(CCC(=O)O)(C(=O)OCC)c1csc(Nc2ccc(OCC)cc2)n1 (stereo unspecified)	/	/	50.1µM*	-11.7%	1.1%	-30.4
SMILES	VACV Venus inh	VACV mCherry inh	Sm TGR block	FMDV inh	HCV inh	HCMV inh
COCCC(=O)N1CCC(Oc2ccc(C(=O)N3CCCC(COC)C3)cc2)CC1 (stereo unspecified)	-10.3%	-10.8%	-6.3%	1.5%	6.7%	19.0
Cc1sc2c(c1C)CN(C1CC(C)(C)NC(C)(C)C1)CN2C(=O)c1ccco1	/	/	25.1µM*	/	?	/
Brc1ccc(-c2csc3ncnc(-n4nnc5ccccc54)c23)cc1	-23.1%	-11.5%	7.5%	?	?	-67.8*
CCN(c1ccccc1)S(=O)(=O)c1ccc(OC)c(NC(=O)C2CC2)c1	/	/	-8.2%	-7.7%	-22.9%	-9.9
COC(=O)c1cc(=O)n(CCc2ccccc2)c(=Nc2ccc(F)cc2)s1	-4.9%	11.2%	4.5%	?	6.9%	-35.5
C=CCSc1nnc(NC(=O)c2ccc(N3CCCC3=O)cc2)s1	/	/	-4.7%	46.0%	8.6%	41.7
Cc1cc(/C=C2\SC(=O)N(CC(=O)Nc3ccccc3F)C2=O)c(C)n1C	0.3%	i	25.1µM*	18.1%	12.9%	-27.7
CCOC(=O)c1ccc(NC(=O)c2ncn3c2C(=O)N[C@H](C)C3)cc1	-15.4%	i	/	0.0%	/	-29.8
COc1cc2c(cc1OC)C1(Nc3c-2c(-c2ccccc2)nn3-c2ccccc2)C(=O)Nc2ccccc21 (stereo unspecified)	?	-28.1%	-17.5%	-29.0%	12.6µM*	-14.6
Nc1ncnc2nc(SCC(=O)Nc3cccc(C(F)(F)F)c3)[nH]c12	-5.1%	-3.3%	2.2%	50.6%	6.3%	-26.1
CC(=O)Nc1ccc(N=Nc2ccccc2)cc1[N+](=O)[O-]	-8.9%	-19.2%	/	62.4%	-24.4%	31.5
c1ccc(CC2CNc3ccccc3CN2)cc1 (stereo unspecified)	-6.8%	i	5.5%	-13.2%	-7.3%	15.4
Cc1ccc(-c2nc(C(=O)NCCCN3CCOCC3)cc3c2[nH]c2ccccc23)cc1	-20.5%	-13.4%	0.3%	-25.8%	11.2µM*	-36.3
COc1ccc(-n2ccc(=O)c3c2CCCC3=O)cc1	-13.9%	/	0.0%	-4.5%	-13.7%	-25.5
CCCN1CCc2[nH]c(=S)[nH]c(=O)c2C1	-2.5%	-13.3%	-1.9%	-9.7%	34.7%	44.6
COc1cc2c(cc1NC(=O)c1cccc([N+](=O)[O-])c1C)oc1ccccc12	/	/	3.5%	20.0%	2µM*	-8.0
Cc1ncc(CO)c(/C=N/NC(=S)Nc2cccc(Cl)c2)c1O	?	?	-0.3%	-9.9%	?	/
COc1ccc(C(NC(C)=O)c2cc(Cl)c3cccnc3c2O)cc1OC (stereo unspecified)	?	?	-4.1%	-16.7%	2µM*	-99.8*
O=C(OC1C2CCC1C1CN(CCc3ccccc3)CC12)c1ccccc1 (stereo unspecified)	-29.7%	-22.7%	-5.7%	?	0.4%	-68.2*
